Assays:
Assay in all cases: log2 ratio of Biotin-Ahx-Ub-VS probe labelling (fragment/DMSO); higher = less target engagement (more negative = stronger competition), active = hit call of the paper (q ≤ 0.05, log2 ratio ≤ -1)
Conditions in all cases: compound concentration: 200 uM; treatment time: 3 h
OTUD6B = molecular target: T1, OTUD6B (UniProt Q8N6M0)
T1 sequence (whole entry): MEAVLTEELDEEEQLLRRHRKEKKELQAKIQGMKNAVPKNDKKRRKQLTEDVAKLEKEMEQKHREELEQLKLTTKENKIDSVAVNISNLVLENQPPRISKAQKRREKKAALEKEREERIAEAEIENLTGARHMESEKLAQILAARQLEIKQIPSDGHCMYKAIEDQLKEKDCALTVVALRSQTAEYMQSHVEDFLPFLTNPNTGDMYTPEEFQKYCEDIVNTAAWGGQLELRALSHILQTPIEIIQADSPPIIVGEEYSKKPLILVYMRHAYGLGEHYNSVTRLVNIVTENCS
Outline: (§1)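 Average log2 ratios of fragment over vehicle were obtained by unpaired t-test from global-median-normalised Spectronaut label-free quantities. Proteins with ≥2 unique peptides were included. HEK293T lysate (495 µg per sample) was treated in triplicate with fragment at 200 µM or vehicle for 3 h, then with Biotin-Ahx-Ub-VS at 0.5 µM final for 1 h, and labelled DUBs were NeutrAvidin-enriched and run by diaPASEF LC-MS/MS.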

OTUD7B = molecular target: T2, OTUD7B (UniProt Q6GQQ9)
T2 sequence (whole entry): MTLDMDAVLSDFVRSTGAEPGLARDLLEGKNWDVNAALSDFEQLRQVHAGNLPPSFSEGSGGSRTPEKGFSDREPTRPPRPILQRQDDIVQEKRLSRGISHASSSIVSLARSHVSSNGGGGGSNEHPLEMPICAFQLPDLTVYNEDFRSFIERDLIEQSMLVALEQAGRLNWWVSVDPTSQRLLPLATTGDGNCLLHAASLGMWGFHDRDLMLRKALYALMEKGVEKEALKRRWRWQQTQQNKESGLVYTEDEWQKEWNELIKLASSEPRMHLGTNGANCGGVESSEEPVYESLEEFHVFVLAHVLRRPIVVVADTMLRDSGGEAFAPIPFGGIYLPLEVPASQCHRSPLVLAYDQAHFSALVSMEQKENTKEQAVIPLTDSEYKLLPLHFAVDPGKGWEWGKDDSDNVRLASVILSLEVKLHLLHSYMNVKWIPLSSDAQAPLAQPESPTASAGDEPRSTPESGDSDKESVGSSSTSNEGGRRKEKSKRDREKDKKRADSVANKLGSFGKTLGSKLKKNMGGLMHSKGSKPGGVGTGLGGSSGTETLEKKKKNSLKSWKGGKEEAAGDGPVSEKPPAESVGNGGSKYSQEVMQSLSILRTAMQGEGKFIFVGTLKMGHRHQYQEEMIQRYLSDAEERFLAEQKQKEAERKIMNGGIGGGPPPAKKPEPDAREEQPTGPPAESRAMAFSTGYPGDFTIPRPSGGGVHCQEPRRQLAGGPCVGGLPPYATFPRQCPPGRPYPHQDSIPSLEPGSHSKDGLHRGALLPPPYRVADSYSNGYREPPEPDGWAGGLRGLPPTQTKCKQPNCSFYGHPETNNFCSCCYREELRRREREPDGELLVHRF
Outline: as §1

PRPF8 = PRPF8 (UniProt Q6P2Q9)
Outline: as §1

PSMD7 = molecular target: T3, PSMD7 (UniProt P51665)
T3 sequence (whole entry): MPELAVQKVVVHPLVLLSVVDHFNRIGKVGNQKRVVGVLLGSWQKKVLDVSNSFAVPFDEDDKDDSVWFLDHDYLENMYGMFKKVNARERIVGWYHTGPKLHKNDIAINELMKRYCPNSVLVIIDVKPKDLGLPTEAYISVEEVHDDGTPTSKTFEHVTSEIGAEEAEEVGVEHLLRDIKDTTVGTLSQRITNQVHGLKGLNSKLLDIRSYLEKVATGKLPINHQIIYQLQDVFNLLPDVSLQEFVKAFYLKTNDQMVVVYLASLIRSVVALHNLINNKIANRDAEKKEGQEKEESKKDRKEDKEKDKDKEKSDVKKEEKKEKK
Outline: as §1

UCHL1 = UCHL1 (UniProt P09936)
Sequence of UCHL1 (P09936 whole entry, looked up): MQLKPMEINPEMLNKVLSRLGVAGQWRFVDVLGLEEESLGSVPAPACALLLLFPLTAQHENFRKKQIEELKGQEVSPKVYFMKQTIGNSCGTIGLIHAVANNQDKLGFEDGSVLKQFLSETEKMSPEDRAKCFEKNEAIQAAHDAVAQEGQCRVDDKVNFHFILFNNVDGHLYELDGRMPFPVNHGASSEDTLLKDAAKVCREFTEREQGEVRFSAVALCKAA
Outline: as §1

UCHL3 = molecular target: T4, UCHL3 (UniProt P15374)
T4 sequence (whole entry): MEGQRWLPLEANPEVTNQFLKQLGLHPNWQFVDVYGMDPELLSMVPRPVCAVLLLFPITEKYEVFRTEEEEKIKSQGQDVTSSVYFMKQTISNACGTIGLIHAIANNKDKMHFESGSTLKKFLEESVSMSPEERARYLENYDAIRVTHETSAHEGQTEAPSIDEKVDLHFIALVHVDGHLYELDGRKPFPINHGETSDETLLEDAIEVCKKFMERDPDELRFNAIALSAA
Outline: as §1

UCHL5 = molecular target: T5, UCHL5 (UniProt Q9Y5K5)
T5 sequence (whole entry): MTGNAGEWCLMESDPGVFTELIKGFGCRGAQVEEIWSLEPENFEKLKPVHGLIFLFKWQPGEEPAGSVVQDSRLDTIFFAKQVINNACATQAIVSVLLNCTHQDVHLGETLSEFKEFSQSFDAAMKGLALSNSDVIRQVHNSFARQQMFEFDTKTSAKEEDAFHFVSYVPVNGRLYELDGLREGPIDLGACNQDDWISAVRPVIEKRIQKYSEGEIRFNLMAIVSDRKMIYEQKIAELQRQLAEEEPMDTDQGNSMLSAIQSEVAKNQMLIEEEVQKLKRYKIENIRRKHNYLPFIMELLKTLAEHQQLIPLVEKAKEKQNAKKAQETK
Outline: as §1

USP10 = USP10 (UniProt Q14694)
Sequence of USP10 (Q14694 whole entry): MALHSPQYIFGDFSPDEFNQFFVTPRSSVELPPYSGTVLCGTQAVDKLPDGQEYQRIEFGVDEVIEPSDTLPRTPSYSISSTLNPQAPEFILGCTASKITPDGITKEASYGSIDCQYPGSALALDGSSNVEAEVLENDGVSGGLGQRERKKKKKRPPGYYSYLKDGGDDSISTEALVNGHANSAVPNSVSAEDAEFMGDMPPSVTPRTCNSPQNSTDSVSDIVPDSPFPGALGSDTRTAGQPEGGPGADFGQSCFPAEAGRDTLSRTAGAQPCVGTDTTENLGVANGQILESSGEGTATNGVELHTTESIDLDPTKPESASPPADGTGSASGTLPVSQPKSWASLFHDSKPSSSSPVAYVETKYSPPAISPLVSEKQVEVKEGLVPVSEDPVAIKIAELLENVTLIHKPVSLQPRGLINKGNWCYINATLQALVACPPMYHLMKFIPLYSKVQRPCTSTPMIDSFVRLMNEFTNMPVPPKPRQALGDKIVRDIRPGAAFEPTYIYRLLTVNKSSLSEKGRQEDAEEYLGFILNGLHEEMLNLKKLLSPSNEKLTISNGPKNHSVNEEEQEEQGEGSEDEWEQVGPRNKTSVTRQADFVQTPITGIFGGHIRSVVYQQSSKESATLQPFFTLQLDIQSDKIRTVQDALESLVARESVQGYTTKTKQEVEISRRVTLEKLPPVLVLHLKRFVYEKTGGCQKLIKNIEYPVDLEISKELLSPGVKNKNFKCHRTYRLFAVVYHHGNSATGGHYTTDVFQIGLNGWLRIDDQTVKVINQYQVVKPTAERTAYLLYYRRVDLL
Outline: as §1

USP15 = molecular target: T6, USP15 (UniProt Q9Y4E8)
T6 sequence (whole entry): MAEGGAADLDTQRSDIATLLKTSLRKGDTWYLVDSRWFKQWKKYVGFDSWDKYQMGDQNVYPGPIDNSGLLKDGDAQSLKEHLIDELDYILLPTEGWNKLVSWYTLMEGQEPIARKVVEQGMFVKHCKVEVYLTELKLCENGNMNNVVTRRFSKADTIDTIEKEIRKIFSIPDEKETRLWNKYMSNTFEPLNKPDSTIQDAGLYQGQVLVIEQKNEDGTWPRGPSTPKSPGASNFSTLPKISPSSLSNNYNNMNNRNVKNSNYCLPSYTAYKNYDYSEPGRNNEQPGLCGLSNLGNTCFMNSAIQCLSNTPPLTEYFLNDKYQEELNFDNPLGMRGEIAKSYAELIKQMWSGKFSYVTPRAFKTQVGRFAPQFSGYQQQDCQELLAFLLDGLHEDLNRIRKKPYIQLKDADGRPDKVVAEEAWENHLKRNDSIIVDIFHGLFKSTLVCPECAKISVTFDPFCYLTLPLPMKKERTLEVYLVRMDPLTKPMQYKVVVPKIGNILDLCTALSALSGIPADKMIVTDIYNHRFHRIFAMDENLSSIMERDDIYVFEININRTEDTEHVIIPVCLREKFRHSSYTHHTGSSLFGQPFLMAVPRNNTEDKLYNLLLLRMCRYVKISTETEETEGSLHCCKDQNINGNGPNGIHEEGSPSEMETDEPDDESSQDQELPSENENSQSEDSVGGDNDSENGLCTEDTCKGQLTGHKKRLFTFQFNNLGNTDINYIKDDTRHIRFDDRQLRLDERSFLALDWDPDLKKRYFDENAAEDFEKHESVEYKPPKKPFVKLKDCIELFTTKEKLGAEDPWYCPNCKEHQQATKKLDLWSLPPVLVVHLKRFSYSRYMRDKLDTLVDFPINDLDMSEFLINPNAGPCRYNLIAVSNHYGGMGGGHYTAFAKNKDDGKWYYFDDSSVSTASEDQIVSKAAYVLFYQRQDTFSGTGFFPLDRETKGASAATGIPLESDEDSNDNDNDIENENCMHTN
Outline: as §1

USP16 = USP16 (UniProt Q9Y5T5)
Sequence of USP16 (Q9Y5T5 whole entry, looked up): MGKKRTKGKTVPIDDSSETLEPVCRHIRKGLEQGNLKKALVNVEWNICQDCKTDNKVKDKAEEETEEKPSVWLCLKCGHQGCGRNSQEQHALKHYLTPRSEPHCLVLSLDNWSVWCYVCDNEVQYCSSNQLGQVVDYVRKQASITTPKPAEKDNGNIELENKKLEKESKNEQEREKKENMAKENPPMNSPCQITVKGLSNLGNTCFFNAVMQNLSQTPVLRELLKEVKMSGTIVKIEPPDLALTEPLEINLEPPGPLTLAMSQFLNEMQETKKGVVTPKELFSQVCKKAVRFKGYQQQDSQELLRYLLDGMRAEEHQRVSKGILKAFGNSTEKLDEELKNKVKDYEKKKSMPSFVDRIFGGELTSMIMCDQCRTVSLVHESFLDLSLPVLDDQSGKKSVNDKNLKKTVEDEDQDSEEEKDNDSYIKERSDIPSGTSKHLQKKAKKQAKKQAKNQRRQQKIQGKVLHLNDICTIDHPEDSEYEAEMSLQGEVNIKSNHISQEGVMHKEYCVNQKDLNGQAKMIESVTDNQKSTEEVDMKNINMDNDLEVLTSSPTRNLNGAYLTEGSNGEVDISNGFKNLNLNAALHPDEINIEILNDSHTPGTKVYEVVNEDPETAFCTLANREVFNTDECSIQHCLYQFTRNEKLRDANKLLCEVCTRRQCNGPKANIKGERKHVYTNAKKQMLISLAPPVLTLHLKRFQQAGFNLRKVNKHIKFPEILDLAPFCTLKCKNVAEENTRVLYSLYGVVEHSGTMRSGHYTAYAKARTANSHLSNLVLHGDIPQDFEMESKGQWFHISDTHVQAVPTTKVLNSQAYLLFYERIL
Outline: as §1

Measured: log2 ratio of Biotin-Ahx-Ub-VS probe labelling

CS(=O)(=O)c1ccc(NC(=O)CCl)cc1
inactive: OTUD6B -0.109 | OTUD7B -0.594 | PRPF8 -0.257 | PSMD7 0.0407 | UCHL3 0.206 | UCHL5 -0.282 | USP10 -0.104 | USP15 -0.136 | USP16 -0.145
active: UCHL1 -1.26
